In experiment [1] the target is CCAAT/enhancer-binding protein beta (Homo sapiens) (UniProt P17676). The experiment is described as follows: ATG_C_EBP_CIS: Attagene CIS-FACTORIAL HepG2 Assay for human CCAAT/Enhancer Binding Protein (C/EBP) beta (AID 2282927). The conditions noted are these: HepG2 Attagene cis-factorial transcription factor reporter; actives raise or lower the signal. The procedure, abridged: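 Chemical-treated HepG2 cells (24 h) bearing cis-regulated reporter constructs were processed for total RNA, then reverse transcription, PCR amplification, fluorescent primer extension and fragment analysis; gain- and loss-of-signal were fitted against DMSO.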
CCAAT/enhancer-binding protein beta (Homo sapiens), sequence (P17676 whole entry, looked up, the tested form may be a part): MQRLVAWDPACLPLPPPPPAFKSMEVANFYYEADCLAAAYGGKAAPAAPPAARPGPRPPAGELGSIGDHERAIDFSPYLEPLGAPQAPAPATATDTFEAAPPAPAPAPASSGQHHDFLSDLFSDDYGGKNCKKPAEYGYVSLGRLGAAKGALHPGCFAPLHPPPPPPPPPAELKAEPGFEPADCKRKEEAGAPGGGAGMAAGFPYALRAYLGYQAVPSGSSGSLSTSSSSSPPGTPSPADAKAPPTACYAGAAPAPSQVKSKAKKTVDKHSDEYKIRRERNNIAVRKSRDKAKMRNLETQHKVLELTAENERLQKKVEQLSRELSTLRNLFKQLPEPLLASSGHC

Experiment [2] can be described thus: ATG_CMV_CIS: Attagene CIS-FACTORIAL HepG2 Assay for human CMV (Internal Marker) (AID 2282928).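 Note: endpoint acts as a background internal control marker rather than a target.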 Conditions: HepG2 CMV promoter reporter, transcription factor profiling; actives raise or lower the signal. In a few lines: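 CMV internal-marker background readout in transiently transfected HepG2 cells bearing cis-regulated reporter units. Reporter mRNA is measured 24 h after dosing by RT-PCR and capillary electrophoresis, with bidirectional fitting against DMSO.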

Experiment [3] in a line: ATG_DR4_LXR_CIS: Attagene CIS-FACTORIAL HepG2 Assay for human Liver X Receptor (LXR), DR4 submotif (AID 2282929). Conditions: HepG2 Attagene DR4 cis-reporter, mRNA transcription; actives raise or lower the signal. The procedure, abridged: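 HepG2 cells were transiently transfected with multiple cis-regulated reporter units and dosed for 24 hours. The DR4 reporter mRNA was quantified by RT-PCR, 6-FAM labelling and capillary electrophoresis. Bidirectional fits used DMSO as baseline.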

Experiment [4] concerns the target Aryl hydrocarbon receptor (Homo sapiens) (UniProt P35869). Kind of experiment: ATG_Ahr_CIS: Attagene CIS-FACTORIAL HepG2 Assay for human Aryl Hydrocarbon Receptor (Ahr) (AID 2282930). Conditions: HepG2 AhR cis-factorial reporter transcription; actives raise or lower the signal. The procedure, abridged:
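Following 24 h of chemical dosing, transfected HepG2 liver cells with cis-driven reporter units were lysed for RNA; reporter mRNA was quantified via RT-PCR and capillary electrophoresis, and responses fitted bidirectionally from DMSO.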

A short description of experiment [5]: ATG_AP_1_CIS: Attagene CIS-FACTORIAL HepG2 Assay for human Activator Protein 1 (AP-1) (AID 2282931). Conditions: HepG2 Attagene cis-factorial AP-1 reporter mRNA; actives raise or lower the signal. The procedure, abridged: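 HepG2 cells transiently transfected with cis-element-driven reporter transcription units, dosed for 24 hours. Reporter mRNA measured by RT-PCR, 6-FAM labelling, HpaI digestion and capillary electrophoresis. Bidirectional fitting against DMSO baseline.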

The nature of experiment [6]: ATG_AP_2_CIS: Attagene CIS-FACTORIAL HepG2 Assay for human Activator Protein 2 (AP-2) (AID 2282932). The conditions noted are these: HepG2 AP-2 cis-reporter, Attagene transcription factor profiling; actives raise or lower the signal. In a few lines: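 Bidirectional curve fitting against DMSO was applied to reporter mRNA signals from HepG2 cells 24 h after dosing. Cis-promoter reporter units, transiently transfected, were read by RT-PCR plus capillary electrophoresis.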

A short description of experiment [7]: ATG_BRE_CIS: Attagene CIS-FACTORIAL HepG2 Assay for human Bone Morphogenetic Protein (BMP) Response Element (BRE) (AID 2282933). The conditions noted are these: HepG2 BMP response element reporter, Attagene transcription factor profiling; actives raise or lower the signal. The procedure, abridged: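 Fluorescence-labelled reporter cDNA fragments, separated by capillary electrophoresis, gave the signal for this component of a 52-readout multiplex. HepG2 cells were transfected, exposed to chemicals for 24 h, and compared with DMSO using bidirectional fitting.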

Experiment [8] concerns the target Retinoic acid receptor alpha (Homo sapiens) (UniProt P10276). Kind of experiment: ATG_DR5_RAR_CIS: Attagene CIS-FACTORIAL HepG2 Assay for human Retinoic Acid Receptor Alpha (RARE), DR5 submotif (AID 2282934).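 For AC50: reporter responds to endogenous RAR alpha beta and gamma in HepG2 not RARA alone.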 The conditions noted are these: HepG2 Attagene cis-factorial RARE DR5 reporter, mRNA; actives raise or lower the signal. The procedure, abridged: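 Transfected HepG2 reporter cells are exposed to chemicals for 24 h. Then RNA is extracted and the DR5 element reporter transcript is measured by RT-PCR and capillary electrophoresis, with bidirectional curve fitting relative to DMSO.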

Experiment [9] concerns the target Transcription factor E2F1 (Homo sapiens) (UniProt Q01094). The experiment is described as follows: ATG_E2F_CIS: Attagene CIS-FACTORIAL HepG2 Assay for human E2F Transcription Factor 1 (AID 2282935). Conditions: HepG2 Attagene cis-reporter, E2F reporter RNA transcripts; actives raise or lower the signal. In a few lines: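 Multiplexed cis-reporter assay: HepG2, transient transfection, 24 h dosing, mRNA quantitation by labeled RT-PCR and CE.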

A short description of experiment [10]: ATG_E_Box_CIS: Attagene CIS-FACTORIAL HepG2 Assay for human Enhancer Box (E-box) (AID 2282936). The conditions noted are these: HepG2 E-box cis-reporter transcription, actives raise or lower the signal. The procedure, abridged:
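Multiplexed CIS reporter system in transiently transfected HepG2 cells measures native transcription factor activity. Reporter RNA after 24 h exposure is profiled by RT-PCR-capillary electrophoresis.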

Experiment [11] can be described thus: ATG_M_61_CIS: Attagene CIS-FACTORIAL HepG2 Assay for M61 Transcription Factor (Internal Marker) (AID 2282937). The conditions noted are these: HepG2 Attagene CIS-FACTORIAL M61 internal marker reporter; actives raise or lower the signal. In a few lines: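 HepG2 cells transiently transfected with multiplexed cis-promoter reporter units reporting endogenous transcription factor activity, measured 24 h after dosing. Reporter mRNA quantified by RT-PCR and capillary electrophoresis; bidirectional fit against DMSO baseline.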

Experiment [12] can be described thus: ATG_EGR_CIS: Attagene CIS-FACTORIAL HepG2 Assay for human Early Growth Response 1 (EGR1) (AID 2282938). Conditions: HepG2 Attagene CIS-FACTORIAL EGR reporter mRNA; actives raise or lower the signal. In a few lines:
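HepG2 cells transiently transfected with cis-element-driven multiplexed reporter units, dosed for 24 h. EGR1-element reporter mRNA quantified by RT-PCR, 6-FAM labelling, HpaI digestion and capillary electrophoresis; bidirectional fit versus DMSO.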

Experiment [13] can be described thus: ATG_M_19_CIS: Attagene CIS-FACTORIAL HepG2 Assay for M19 Transcription Factor (Internal Marker) (AID 2282939). The conditions noted are these: HepG2 Attagene CIS-FACTORIAL M19 internal marker reporter; actives raise or lower the signal. The procedure, abridged: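 HepG2, MRTU transient transfection, 24 h dosing. Total RNA → RT-PCR → 6-FAM primer extension → HpaI digest → CE fluorescence. Bidirectional curve fit, DMSO negative control.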

A short description of experiment [14]: ATG_ERE_CIS: Attagene CIS-FACTORIAL HepG2 Assay for Estrogen Response Element (ERE) (AID 2282940). The conditions noted are these: HepG2 ERE cis-reporter, Attagene RNA transcript; actives raise or lower the signal. The procedure, abridged:
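After a 24 h chemical treatment, RNA from reporter-transfected HepG2 cells is reverse-transcribed, PCR-amplified and fluorescently labelled. Fragments separated by capillary electrophoresis give reporter signal; DMSO serves as negative control.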

Experiment [15] can be described thus: ATG_Ets_CIS: Attagene CIS-FACTORIAL HepG2 Assay for human Erythroblast Transformation Specific (ETS) (AID 2282941). The conditions noted are these: HepG2 ETS cis-reporter transcription, actives raise or lower the signal. The procedure, abridged: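 HepG2 cells transfected with multiple cis-regulated reporter units measuring endogenous ETS-driven transcription, 24 h after dosing. Reporter mRNA quantified by RT-PCR with capillary electrophoresis; bidirectional fit relative to DMSO.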

In experiment [16] the target is Hepatocyte nuclear factor 3-beta (Homo sapiens) (UniProt Q9Y261). The experiment is described as follows: ATG_FoxA2_CIS: Attagene CIS-FACTORIAL HepG2 Assay for human Forkhead box A2 (FOXA2) (AID 2282942). The conditions noted are these: HepG2 cis-reporter transcription factor activity, 24 h; actives raise or lower the signal. The procedure, abridged:
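HepG2 transiently transfected with a multiplexed cis-promoter reporter library read endogenous FOXA2 activity. After 24 h compound exposure, reporter mRNA was quantified by RT-PCR, HpaI digestion and capillary electrophoresis. Bidirectional fit against DMSO.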

A short description of experiment [17]: ATG_FoxO_CIS: Attagene CIS-FACTORIAL HepG2 Assay for human Forkhead box O (FoxO) (AID 2282943). Conditions: HepG2 Attagene cis-reporter, FoxO element, mRNA; actives raise or lower the signal. The procedure, abridged: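 24 h chemical exposure, HepG2 with transient cis-MRTU transfection. RNA extraction, oligo(dT) RT, reporter-specific PCR, primer-extension labelling, HpaI digestion, CE fragment analysis; bidirectional fit, DMSO baseline.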

Experiment [18] in a line: ATG_GATA_CIS: Attagene CIS-FACTORIAL HepG2 Assay for human GATA Binding Protein (AID 2282944). The conditions noted are these: HepG2 GATA cis-element reporter, Attagene multiplex mRNA; actives raise or lower the signal. In a few lines:
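Cells: HepG2, transiently transfected with cis-regulated reporter transcription units. Exposure: 24 h. Detection: RT-PCR plus capillary electrophoresis of FAM-labeled fragments. Analysis: bidirectional, DMSO as baseline.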

The nature of experiment [19]: ATG_GLI_CIS: Attagene CIS-FACTORIAL HepG2 Assay for human Zinc Finger Protein GLI1 (AID 2282945). The conditions noted are these: HepG2, Attagene cis-factorial reporter mRNA, GLI element; actives raise or lower the signal. In a few lines: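 HepG2 cells transiently transfected with cis-promoter multiplexed reporter units report endogenous transcription factor activity. After 24 h chemical exposure, reporter mRNA was quantified by RT-PCR, 6-FAM labelling, HpaI digestion and capillary electrophoresis, with bidirectional fitting against DMSO.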

The structures appear in SMILES notation. Calls of active or inactive are those of the source. Rule for the calls: active = hit-call score of the fitted dose curve at least 0.9, where 1 is the maximum; inactive = score below 0.9.

Retinoic acid receptor alpha (Homo sapiens), sequence (P10276 whole entry, looked up): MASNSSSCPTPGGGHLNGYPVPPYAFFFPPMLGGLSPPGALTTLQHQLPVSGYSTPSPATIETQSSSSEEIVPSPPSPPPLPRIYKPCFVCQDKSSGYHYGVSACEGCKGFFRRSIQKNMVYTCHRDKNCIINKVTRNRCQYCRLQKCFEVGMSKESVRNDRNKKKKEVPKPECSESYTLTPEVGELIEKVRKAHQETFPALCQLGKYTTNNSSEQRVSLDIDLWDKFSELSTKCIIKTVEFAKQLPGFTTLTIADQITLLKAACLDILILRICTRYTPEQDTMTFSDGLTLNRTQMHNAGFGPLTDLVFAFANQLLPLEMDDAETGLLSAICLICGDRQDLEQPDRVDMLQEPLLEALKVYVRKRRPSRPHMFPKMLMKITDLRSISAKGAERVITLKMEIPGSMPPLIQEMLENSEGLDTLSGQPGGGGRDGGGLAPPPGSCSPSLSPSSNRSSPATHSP
Transcription factor E2F1 (Homo sapiens), sequence (Q01094 whole entry, looked up): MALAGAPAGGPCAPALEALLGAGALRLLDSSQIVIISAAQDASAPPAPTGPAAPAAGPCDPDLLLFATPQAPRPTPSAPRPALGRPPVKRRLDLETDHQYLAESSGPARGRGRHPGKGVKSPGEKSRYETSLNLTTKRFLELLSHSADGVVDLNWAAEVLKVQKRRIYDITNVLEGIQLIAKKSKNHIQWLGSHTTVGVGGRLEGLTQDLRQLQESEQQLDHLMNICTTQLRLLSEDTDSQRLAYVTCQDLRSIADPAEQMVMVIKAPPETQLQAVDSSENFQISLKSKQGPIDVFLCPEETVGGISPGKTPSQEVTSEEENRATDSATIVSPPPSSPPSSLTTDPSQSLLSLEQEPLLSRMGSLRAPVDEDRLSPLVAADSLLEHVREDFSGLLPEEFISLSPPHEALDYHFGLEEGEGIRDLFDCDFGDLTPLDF
Aryl hydrocarbon receptor (Homo sapiens), sequence (P35869 whole entry, looked up): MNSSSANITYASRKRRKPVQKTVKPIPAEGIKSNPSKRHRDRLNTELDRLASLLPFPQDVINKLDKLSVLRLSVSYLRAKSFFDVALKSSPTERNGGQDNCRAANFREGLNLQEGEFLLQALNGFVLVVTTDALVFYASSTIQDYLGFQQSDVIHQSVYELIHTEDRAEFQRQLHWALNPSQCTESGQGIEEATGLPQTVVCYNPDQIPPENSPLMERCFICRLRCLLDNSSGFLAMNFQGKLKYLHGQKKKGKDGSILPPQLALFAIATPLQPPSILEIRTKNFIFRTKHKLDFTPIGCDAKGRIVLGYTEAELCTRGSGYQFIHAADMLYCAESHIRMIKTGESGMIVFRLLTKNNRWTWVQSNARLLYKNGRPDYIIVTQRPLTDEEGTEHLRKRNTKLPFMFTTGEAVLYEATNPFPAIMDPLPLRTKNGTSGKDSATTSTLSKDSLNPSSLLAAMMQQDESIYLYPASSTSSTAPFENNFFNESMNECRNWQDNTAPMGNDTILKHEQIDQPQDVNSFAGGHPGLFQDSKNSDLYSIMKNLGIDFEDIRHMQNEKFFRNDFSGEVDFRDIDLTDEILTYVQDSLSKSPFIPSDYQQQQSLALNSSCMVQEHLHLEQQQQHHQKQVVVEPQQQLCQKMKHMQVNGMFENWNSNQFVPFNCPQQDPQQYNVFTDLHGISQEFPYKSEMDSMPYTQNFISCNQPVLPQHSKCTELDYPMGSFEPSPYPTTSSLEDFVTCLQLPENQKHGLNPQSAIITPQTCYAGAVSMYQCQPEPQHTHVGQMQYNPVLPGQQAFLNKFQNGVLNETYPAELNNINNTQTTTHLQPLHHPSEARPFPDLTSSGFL
Hepatocyte nuclear factor 3-beta (Homo sapiens), sequence (Q9Y261 whole entry, looked up): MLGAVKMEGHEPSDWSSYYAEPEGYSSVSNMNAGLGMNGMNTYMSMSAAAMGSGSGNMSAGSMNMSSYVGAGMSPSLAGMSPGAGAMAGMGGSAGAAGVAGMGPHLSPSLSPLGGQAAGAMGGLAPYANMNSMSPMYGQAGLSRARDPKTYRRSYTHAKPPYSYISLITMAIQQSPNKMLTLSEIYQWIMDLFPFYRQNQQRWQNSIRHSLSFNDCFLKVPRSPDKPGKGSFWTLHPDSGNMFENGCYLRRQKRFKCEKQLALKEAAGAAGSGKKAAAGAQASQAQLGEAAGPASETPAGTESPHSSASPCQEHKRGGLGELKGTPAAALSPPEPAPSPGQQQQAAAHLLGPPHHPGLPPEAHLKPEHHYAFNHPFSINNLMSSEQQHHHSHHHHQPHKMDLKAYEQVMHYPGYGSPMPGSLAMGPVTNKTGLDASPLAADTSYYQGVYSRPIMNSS

Consider `O=C1CCCC(=O)O1`, for which the outcome in experiment [1], in [2], in experiment [3], in experiment [4], in [5] and in [6] was inactive. Further, the compound was called inactive in [7], in experiment [8], in experiment [9], in [10], in experiment [11] and in [12]. For the same compound, the compound was classed as inactive in experiment [13], in experiment [14], in experiment [15], in experiment [16], in experiment [17] and in experiment [18]. Further, the outcome in experiment [19] was inactive.

Take `CC=CC(=O)N(CC)c1ccccc1C`: the result in [1], in experiment [2], in experiment [3], in [4], in experiment [5] and in experiment [6] was inactive. Also, the outcome in [8], in [9], in experiment [10], in experiment [11], in experiment [12] and in [13] was inactive. In addition, the result in experiment [14], in [15], in experiment [16], in experiment [17], in [18] and in [19] was inactive.

For orientation: AC50 means the midpoint of the concentration-response curve, whichever way the signal moves. Regarding `CC[C@H]1OC(=O)[C@H](C)[C@@H](O[C@H]2C[C@@](C)(OC)[C@@H](O)[C@H](C)O2)[C@H](C)[C@@H](O[C@@H]2O[C@H](C)C[C@H](N(C)C)[C@H]2O)[C@](C)(O)C[C@@H](C)C(=NOCOCCOC)[C@H](C)[C@@H](O)[C@]1(C)O`, the outcome in experiment [1], in experiment [2], in experiment [3], in experiment [4], in experiment [5] and in [6] was inactive. Also, the compound was classed as inactive in experiment [8], in [9], in experiment [10], in [11], in experiment [12] and in [13]. Besides, the compound was called inactive in experiment [15], in experiment [16], in experiment [17], in [18] and in [19]. In experiment [14], the AC50 was 37.6 µM (active).

Turning to `CCOC(=O)N1CCC(=C2c3ccc(Cl)cc3CCc3cccnc32)CC1`, the result in experiment [1], in experiment [4], in experiment [5], in [6], in [7] and in experiment [8] was inactive. The compound was classed as inactive in [9], in [11], in experiment [13], in [14], in experiment [15] and in experiment [16]. The result in [18] and in [19] was inactive. The AC50 in [2] is 7.56 µM (active); in experiment [3], 9.1 µM (active); in experiment [12], 6.7 µM (active).

With `N=c1ccn2c(n1)O[C@H]1[C@H](O)[C@@H](CO)O[C@H]12`, the outcome in experiment [1], in experiment [2], in experiment [3], in experiment [4], in experiment [5] and in experiment [6] was inactive. Also, the compound was called inactive in experiment [7], in experiment [8], in experiment [9], in [10], in [11] and in [13]. Further, the result in experiment [14], in [15], in experiment [16], in experiment [17], in experiment [18] and in experiment [19] was inactive.

As for `SCCc1cnccn1`, the outcome in experiment [1], in [3], in experiment [4], in experiment [6], in experiment [9] and in experiment [10] was inactive. Further, the outcome in experiment [11], in [13], in [14], in experiment [15], in experiment [16] and in [18] was inactive. Also, in experiment [19], the result was inactive. Also, the AC50 is 53.9 µM (active) in experiment [2], 27.8 µM (active) in [5], 23.1 µM (active) in experiment [7] and 27.6 µM (active) in experiment [8].

For the compound `CCc1c(C(=O)O)c(=O)cnn1-c1ccc(Cl)cc1`, the outcome in experiment [1], in experiment [2], in experiment [3], in experiment [4], in experiment [5] and in [6] was inactive. The result in [7], in experiment [8], in experiment [9], in experiment [10], in [11] and in experiment [12] was inactive. Further, the compound was classed as inactive in [13], in experiment [15], in experiment [16], in experiment [17], in experiment [18] and in [19]. Moreover, the AC50 in experiment [14] was 28.5 µM (active).

For the origin of these results see PubChem BioAssay (EPA / NIEHS).
